The values below come from PubChem BioAssay (Tox21).

Structures are written as SMILES. Calls of active or inactive are those of the source. Calls follow the shape of the dose curve; as a rule, active = well fitted curve in the direction sought with a large enough effect in the repeat runs; inconclusive = weak or mixed curves; inactive = flat fitted curve, though single readings scatter.
% is scaled to controls: 0 for no effect and ±100 for the full control effect.

The experiment in a line: qHTS assay to test for compound auto fluorescence at 535 nm (green) in HepG2 cell free culture (AID 720686). Conditions: Cell-free medium, green autofluorescence 485/535 nm; series mostly up to 91.3 µM; fluorescence, % of fluorescein control: at the top concentration. An excerpt: U.S. Tox21 Program National Center for Advancing Translational Sciences [NCATS] NIH Chemical Genomics Center [NCGC] U.S. Environmental Protection Agency [EPA] National Institutes of Environmental Health Sciences [NIEHS] National Toxicology Program [NTP] U.S. Food and Drug Administration [FDA] Tox21 Assay Overview: Compound auto fluorescence often interferes with screening of the compound library against various biological targets and signaling pathways. Some of these compounds may have fluorophoric properties. Such properties may interfere with the assay outputs resulting in false positives and/or negatives. To decrease such complications and ensure the compound activities are relevant in terms of biological response, the Tox21 10K compound library was screened for auto fluorescence. From the fluorophores used as reporter signals in our screening assays, the auto fluorescence equivalencies of compounds against three fluorophores have been evaluated: Triamterene, Fluorescein and Rose Bengal sodium for blue, green and red fluorescence, respectively. The fluorescence intensities were measured using Excitation/Emission wavelengths at 405/460nm, 485/535nm and 540/590nm for blue, green and red labels, respectively. This assay includes the green fluorescence data.
Tox21 Assay Protocol Summary: 5 uL of culture medium (MEM containing 10% FBS) per well was dispensed into black wall/clear bottom 1536-well plates using a Multidrop Combi Dispenser (ThermoFisher Scientific, Waltham, MA). After 23 nL compound or DMSO vehicle was transferred into assay plate by a pintool work station (Kalypsys, San Diego, CA), fluorescence intensities in the assay plates were measured by an Envision (PerkinElmer, Shelton, CT) plate reader using three labels for measuring blue, green and red fluorescence at […] 460, 535 and 590nm respectively.
As to `CCCCCCCCCCCCCC(=O)OCC`, the “fluorescence, % of fluorescein control” value is 0.0721% (inactive).
Turning to `CCC(C)c1nccnc1OC` (stereo not given), the “fluorescence, % of fluorescein control” value was -0.0455% (inactive).
In the case of `CN1C(CCl)Nc2cc(Cl)c(S(N)(=O)=O)cc2S1(=O)=O` (stereo not given) it was -0.0575% [at 46 µM] (inactive); in that of `CC(C)(C)C(=O)NCCCC(=O)O`, 0.123% [at 46 µM] (inactive); in that of `O=C(CCBr)N1CCN(C(=O)CCBr)CC1`, 0.0609% [at 46 µM] (inactive).
As for `CCNC(=O)C(C)OC(=O)Nc1ccccc1` (stereo not given), the “fluorescence, % of fluorescein control” value was -0.104% (inactive).
With `CCCCc1ccc(Cl)cc1`, the “fluorescence, % of fluorescein control” value was 0.0913% (inactive).
As to `CC(=O)Nc1ccc(OCCOCCOc2ccc(NC(C)=O)cc2)cc1`, the “fluorescence, % of fluorescein control” value is 0.0223% [at 46 µM] (inactive).
For the compound `CC(C)(C)C(=O)CC(=O)C(C)(C)C`, the “fluorescence, % of fluorescein control” value is -0.0966% [at 95.7 µM] (inactive).
Take `C=CCN(CC=C)CC=C`: the “fluorescence, % of fluorescein control” value is 0.0417% (inactive).
On to `COC(=O)/C=C(\C)CCC=C(C)C`, for which the “fluorescence, % of fluorescein control” value was 0.0066% (inactive).
Take `COc1cnc(NS(=O)(=O)c2ccc(N)cc2)nc1`: the fluorescence, % of fluorescein control is 0.0043% [at 18.6 µM] (inactive).
As for `CN1CCN(C(=O)C2CCCCC2)CC1`, the “fluorescence, % of fluorescein control” value is 0.0259% [at 46 µM] (inactive).
Consider `CCCCCCC(O)CO` (stereo not given), for which the “fluorescence, % of fluorescein control” value is 0.0067% (inactive).
In the case of `CCCC(=O)CC` it was -0.126% [at 95.7 µM] (inactive); in that of `CCCCC(CC)COC(=O)CC#N` (stereo not given), 0.108% (inactive); in that of `CCN1CCN(C(=O)N[C@@H](C(=O)N[C@@H]2C(=O)N3[C@@H]2SC(C)(C)[C@H]3C(=O)O)c2ccccc2)C(=O)C1=O`, -0.126% [at 46 µM] (inactive).
Next, `CCCC(=O)OC`: -0.06% (inactive); `COC(=O)c1c(C)cc(O)c(C)c1O`: 0.121% (inactive).
Turning to `CCCOc1ccc(C(=O)OCCN(CC)CC)cc1N`, the “fluorescence, % of fluorescein control” value is -0.0405% [at 46 µM] (inactive).
In the case of `NC(=O)CC[C@@H](N)C(=O)O`, the “fluorescence, % of fluorescein control” value was 0.0124% [at 46 µM] (inactive).
`C=CCCCCCCCCCCCCCC`: the fluorescence, % of fluorescein control is 0.0254% [at 18.6 µM] (inactive).
Consider `CCCC[O][Al]([O]CCCC)[O]CCCC`, for which the “fluorescence, % of fluorescein control” value is 0.0519% (inactive).
As for `CCCCCCCCC1CO1` (stereo not given), the “fluorescence, % of fluorescein control” value is -0.0955% [at 95.7 µM] (inactive).
In the case of `CC(O)CCCCn1c(=O)c2c(ncn2C)n(C)c1=O` (stereo not given) it was -0.037% [at 46 µM] (inactive).
As to `Cc1ccc(NC(N)=O)cc1`, the “fluorescence, % of fluorescein control” value was -0.109% (inactive).
`O=C(O)P(=O)(O)O`: the “fluorescence, % of fluorescein control” value was -0.001% [at 46 µM] (inactive).
With `Cc1ccc(OC(=O)CC(C)C)cc1`, the “fluorescence, % of fluorescein control” value was 0.0488% (inactive).
As to `C/C(Cl)=C/CCl`, the “fluorescence, % of fluorescein control” value was 0.222% [at 95.7 µM] (inactive).
Take `CC(C)(O)CCCC1=CCC(C=O)CC1` (stereo not given): the “fluorescence, % of fluorescein control” value is -0.126% [at 95.7 µM] (inactive).
In the case of `Cc1cc(N)no1` it was 0.126% [at 95.7 µM] (inactive); in that of `Cc1cc(O)c(Cl)cc1C`, 0.045% (inactive).
In the case of `C=CC(C)(CCC=C(C)C)OC(=O)C(C)C` (stereo not given) it was 0.0061% (inactive).
Next, `O=C(OOC(=O)c1ccccc1)c1ccccc1`: 0.0991% [at 46 µM] (inactive).
In the case of `CC/C=C\CCOC(=O)c1ccccc1`, the “fluorescence, % of fluorescein control” value was -0.0805% (inactive).
On to `C[Si](C)(C)O[Si](O)(O)O`, for which the “fluorescence, % of fluorescein control” value was -0.0712% (inactive).
In the case of `C=COCCCCO` it was -0.0876% (inactive).
As to `O=P(O)(O)C(O)(Cc1cccnc1)P(=O)(O)O`, the “fluorescence, % of fluorescein control” value was 0.0055% [at 46 µM] (inactive).
Consider `CCOC(=O)COc1ccc2c(C)c(CCN(CC)CC)c(=O)oc2c1Cl`, for which the “fluorescence, % of fluorescein control” value is -0.016% [at 46 µM] (inactive).
Take `CCCCCCC(=O)c1ccccc1`: the “fluorescence, % of fluorescein control” value is -0.0051% (inactive).
